Experiment in all cases: PBM; 200 nM protein, PBS
Settings in all cases: dsDNA, one strand shown

Assay [1] addresses T1, SIX6 (Homo sapiens, UniProt O95475 114-200, L167I).
T1 sequence: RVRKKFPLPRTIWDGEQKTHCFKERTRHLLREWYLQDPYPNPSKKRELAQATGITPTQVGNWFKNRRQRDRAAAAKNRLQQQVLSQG

In assay [2] the target is T2, SIX6 (Homo sapiens, UniProt O95475 114-200, L143V).
T2 sequence: T1 sequence with L30V, I54L

In assay [3] the target is T3, SIX6 (Homo sapiens, UniProt O95475 114-200, H141N).
T3 sequence: T1 sequence with H28N, I54L

The target of assay [4] is T4, SIX6 (Homo sapiens, UniProt O95475 114-200, T165P).
T4 sequence: T1 sequence with T52P, I54L

The target of assay [5] is T5, SIX6 (Homo sapiens, UniProt O95475 114-200, L167M).
T5 sequence: T1 sequence with I54M

The target of assay [6] is T6, SIX6 (Homo sapiens, UniProt O95475 114-200, L143M).
T6 sequence: T1 sequence with L30M, I54L

Assay [7] concerns the target T7, SIX6 (Homo sapiens, UniProt O95475 114-200, L143I).
T7 sequence: T1 sequence with L30I, I54L

The target in assay [8] is T8, SIX6 (Homo sapiens, UniProt O95475 114-200, T165G).
T8 sequence: T1 sequence with T52G, I54L

Assay [9] addresses T9, SIX6 (Homo sapiens, UniProt O95475 114-200, T139Q).
T9 sequence: T1 sequence with T26Q, I54L

Assay [10] has as its target T10, SIX6 (Homo sapiens, UniProt O95475 114-200, T165A).
T10 sequence: T1 sequence with T52A, I54L

In assay [11] the target is T11, SIX6 (Homo sapiens, UniProt O95475 114-200, L167V).
T11 sequence: T1 sequence with I54V

The target in assay [12] is T12, SIX6 (Homo sapiens, UniProt O95475 114-200).
T12 sequence: T1 sequence with I54L

Assay [13] deals with T13, SIX6 (Homo sapiens, UniProt O95475 114-200, T165I).
T13 sequence: T1 sequence with T52I, I54L

Residue numbers refer to the chain shown, from its start.

For ATATCATC, the binding signal in assay [1] was 11.3 upbm affinity estimate (log intensity, higher = more binding, comparable within an allelic series); in assay [2], 10.5 upbm affinity estimate (log intensity, higher = more binding, comparable within an allelic series); in [3] it was 11.2 upbm affinity estimate (log intensity, higher = more binding, comparable within an allelic series); in assay [4] it was 10 upbm affinity estimate (log intensity, higher = more binding, comparable within an allelic series); in [5], 10.8 upbm affinity estimate (log intensity, higher = more binding, comparable within an allelic series); in [6], 11.1 upbm affinity estimate (log intensity, higher = more binding, comparable within an allelic series). Also, the binding signal in [7] was 10.5 upbm affinity estimate (log intensity, higher = more binding, comparable within an allelic series); in assay [8] it was 11.3 upbm affinity estimate (log intensity, higher = more binding, comparable within an allelic series); in assay [9], 11.3 upbm affinity estimate (log intensity, higher = more binding, comparable within an allelic series); in [10], 11.2 upbm affinity estimate (log intensity, higher = more binding, comparable within an allelic series); in [11], 11 upbm affinity estimate (log intensity, higher = more binding, comparable within an allelic series); in assay [12], 11.1 upbm affinity estimate (log intensity, higher = more binding, comparable within an allelic series). Besides, the binding signal in assay [13] is 11.1 upbm affinity estimate (log intensity, higher = more binding, comparable within an allelic series).
Turning to ATATACAC, the binding signal is 10.9 upbm affinity estimate (log intensity, higher = more binding, comparable within an allelic series) in assay [1]; 10.4 upbm affinity estimate (log intensity, higher = more binding, comparable within an allelic series) in assay [2]; 10.9 upbm affinity estimate (log intensity, higher = more binding, comparable within an allelic series) in assay [3]; 10.1 upbm affinity estimate (log intensity, higher = more binding, comparable within an allelic series) in assay [4]; 10.8 upbm affinity estimate (log intensity, higher = more binding, comparable within an allelic series) in assay [5]; 10.9 upbm affinity estimate (log intensity, higher = more binding, comparable within an allelic series) in assay [6]. Further, the binding signal in assay [7] was 10.4 upbm affinity estimate (log intensity, higher = more binding, comparable within an allelic series); in assay [8] it was 11.1 upbm affinity estimate (log intensity, higher = more binding, comparable within an allelic series); in [9] it was 11 upbm affinity estimate (log intensity, higher = more binding, comparable within an allelic series); in assay [10], 10.9 upbm affinity estimate (log intensity, higher = more binding, comparable within an allelic series); in assay [11], 10.7 upbm affinity estimate (log intensity, higher = more binding, comparable within an allelic series); in [12], 10.9 upbm affinity estimate (log intensity, higher = more binding, comparable within an allelic series). For the same sequence, the binding signal in assay [13] is 10.9 upbm affinity estimate (log intensity, higher = more binding, comparable within an allelic series).
On to GGCCGCCA, for which the binding signal in assay [1] is 8.71 upbm affinity estimate (log intensity, higher = more binding, comparable within an allelic series); in assay [2] it was 8.68 upbm affinity estimate (log intensity, higher = more binding, comparable within an allelic series); in assay [3], 8.73 upbm affinity estimate (log intensity, higher = more binding, comparable within an allelic series); in assay [4], 8.9 upbm affinity estimate (log intensity, higher = more binding, comparable within an allelic series); in [5] it was 8.74 upbm affinity estimate (log intensity, higher = more binding, comparable within an allelic series); in assay [6], 8.71 upbm affinity estimate (log intensity, higher = more binding, comparable within an allelic series). The binding signal in assay [7] is 8.7 upbm affinity estimate (log intensity, higher = more binding, comparable within an allelic series); in [8], 8.66 upbm affinity estimate (log intensity, higher = more binding, comparable within an allelic series); in assay [9] it was 8.63 upbm affinity estimate (log intensity, higher = more binding, comparable within an allelic series); in assay [10], 8.66 upbm affinity estimate (log intensity, higher = more binding, comparable within an allelic series); in [11], 8.8 upbm affinity estimate (log intensity, higher = more binding, comparable within an allelic series); in [12] it was 8.68 upbm affinity estimate (log intensity, higher = more binding, comparable within an allelic series). Besides, in [13], the binding signal was 8.7 upbm affinity estimate (log intensity, higher = more binding, comparable within an allelic series).
Regarding GTATCACA, the binding signal in assay [1] is 11.4 upbm affinity estimate (log intensity, higher = more binding, comparable within an allelic series); in assay [2] it was 10.4 upbm affinity estimate (log intensity, higher = more binding, comparable within an allelic series); in [3], 11.4 upbm affinity estimate (log intensity, higher = more binding, comparable within an allelic series); in assay [4] it was 9.83 upbm affinity estimate (log intensity, higher = more binding, comparable within an allelic series); in assay [5], 10.8 upbm affinity estimate (log intensity, higher = more binding, comparable within an allelic series); in assay [6], 11.2 upbm affinity estimate (log intensity, higher = more binding, comparable within an allelic series). For the same sequence, the binding signal was 10.5 upbm affinity estimate (log intensity, higher = more binding, comparable within an allelic series) in assay [7]; 11.6 upbm affinity estimate (log intensity, higher = more binding, comparable within an allelic series) in assay [8]; 11.4 upbm affinity estimate (log intensity, higher = more binding, comparable within an allelic series) in assay [9]; 11.4 upbm affinity estimate (log intensity, higher = more binding, comparable within an allelic series) in assay [10]; 11.2 upbm affinity estimate (log intensity, higher = more binding, comparable within an allelic series) in assay [11]; 11.2 upbm affinity estimate (log intensity, higher = more binding, comparable within an allelic series) in assay [12]. Also, the binding signal in [13] was 11.2 upbm affinity estimate (log intensity, higher = more binding, comparable within an allelic series).
In the case of GATATCAC, the binding signal is 11.4 upbm affinity estimate (log intensity, higher = more binding, comparable within an allelic series) in assay [1]; 10.3 upbm affinity estimate (log intensity, higher = more binding, comparable within an allelic series) in assay [2]; 11.4 upbm affinity estimate (log intensity, higher = more binding, comparable within an allelic series) in assay [3]; 9.67 upbm affinity estimate (log intensity, higher = more binding, comparable within an allelic series) in [4]; 10.7 upbm affinity estimate (log intensity, higher = more binding, comparable within an allelic series) in assay [5]; 11.1 upbm affinity estimate (log intensity, higher = more binding, comparable within an allelic series) in [6]. Also, the binding signal was 10.3 upbm affinity estimate (log intensity, higher = more binding, comparable within an allelic series) in assay [7]; 11.4 upbm affinity estimate (log intensity, higher = more binding, comparable within an allelic series) in assay [8]; 11.2 upbm affinity estimate (log intensity, higher = more binding, comparable within an allelic series) in [9]; 11.2 upbm affinity estimate (log intensity, higher = more binding, comparable within an allelic series) in assay [10]; 11.1 upbm affinity estimate (log intensity, higher = more binding, comparable within an allelic series) in [11]; 11.1 upbm affinity estimate (log intensity, higher = more binding, comparable within an allelic series) in assay [12]. Further, the binding signal in assay [13] was 11.1 upbm affinity estimate (log intensity, higher = more binding, comparable within an allelic series).
CCGCAGCG: the binding signal in [1] was 8.92 upbm affinity estimate (log intensity, higher = more binding, comparable within an allelic series); in assay [2] it was 8.95 upbm affinity estimate (log intensity, higher = more binding, comparable within an allelic series); in assay [3] it was 8.92 upbm affinity estimate (log intensity, higher = more binding, comparable within an allelic series); in assay [4] it was 9.03 upbm affinity estimate (log intensity, higher = more binding, comparable within an allelic series); in assay [5], 8.98 upbm affinity estimate (log intensity, higher = more binding, comparable within an allelic series); in assay [6], 8.95 upbm affinity estimate (log intensity, higher = more binding, comparable within an allelic series). The binding signal in assay [7] is 8.96 upbm affinity estimate (log intensity, higher = more binding, comparable within an allelic series); in [8], 8.86 upbm affinity estimate (log intensity, higher = more binding, comparable within an allelic series); in assay [9], 8.88 upbm affinity estimate (log intensity, higher = more binding, comparable within an allelic series); in assay [10] it was 8.92 upbm affinity estimate (log intensity, higher = more binding, comparable within an allelic series); in [11] it was 8.99 upbm affinity estimate (log intensity, higher = more binding, comparable within an allelic series); in assay [12], 8.96 upbm affinity estimate (log intensity, higher = more binding, comparable within an allelic series). The binding signal in assay [13] was 8.92 upbm affinity estimate (log intensity, higher = more binding, comparable within an allelic series).

Source of the values: paper PMC11006913.
